Laboratory results taken from PubChem BioAssay.
The source made the active and inactive calls. Unless noted, no rule for the calls is given here.

Key:
[1] = resazurin metabolic signal in HepG2 cells – cell-based, resazurin fluorescence, 24 h, PK04 Diversity Set, profiling panel (AID 1172); details: HepG2 viability, higher = more signal
[2] = budding yeast growth changes without added modifier – OD600, strain BY4716, 24 h, basal condition, primary screen (AID 1173); details: S. cerevisiae BY4716 growth, OD600, 24 h; higher = more signal, called active from +8 up or from −8 down
[3] = viability profiling in MM1S myeloma cells – cell-based, resazurin fluorescence, basal, 24 h, PK04 Diversity Set, profiling panel (AID 1174); details: higher = more signal, called active from +8 up or from −8 down;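 also: MM1S multiple myeloma cell line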
[4] = target: Dihydroorotate dehydrogenase (quinone), mitochondrial (Plasmodium falciparum (isolate 3D7)) (UniProt Q08210); assay: inhibition of P. falciparum DHODH – biochemical, C-terminal His tag, absorbance 600 nm, primary screen (AID 1175); details: PfDHODH enzyme, DCIP absorbance 600 nm; higher = more signal, called active from +8 up or from −8 down;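 also: recombinant parasite enzyme with a five histidine tag at its C terminus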
Chain of Dihydroorotate dehydrogenase (quinone), mitochondrial (Plasmodium falciparum (isolate 3D7)) (Q08210 whole entry, looked up): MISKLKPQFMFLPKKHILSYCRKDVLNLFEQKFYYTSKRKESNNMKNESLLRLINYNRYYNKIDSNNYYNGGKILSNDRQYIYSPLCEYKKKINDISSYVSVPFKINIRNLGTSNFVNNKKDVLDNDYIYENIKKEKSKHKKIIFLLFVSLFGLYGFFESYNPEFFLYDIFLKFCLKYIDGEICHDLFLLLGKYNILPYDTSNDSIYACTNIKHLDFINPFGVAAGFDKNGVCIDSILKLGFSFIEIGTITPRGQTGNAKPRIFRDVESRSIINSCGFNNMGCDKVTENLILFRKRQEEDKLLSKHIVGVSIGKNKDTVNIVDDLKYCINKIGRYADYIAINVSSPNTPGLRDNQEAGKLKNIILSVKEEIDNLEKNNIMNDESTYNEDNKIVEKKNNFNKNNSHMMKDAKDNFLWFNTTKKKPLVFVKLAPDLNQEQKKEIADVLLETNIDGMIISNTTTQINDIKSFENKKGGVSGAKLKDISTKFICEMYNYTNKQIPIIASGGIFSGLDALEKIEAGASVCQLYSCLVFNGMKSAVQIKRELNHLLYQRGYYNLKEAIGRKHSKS

[5] = inhibition of PAO1 biofilm formation – strain PAO1, LB-PBS medium, absorbance 600 nm, primary screen (AID 1176); details: P. aeruginosa PAO1 growth/biofilm, A600, 12 h; higher = more signal
[6] = growth modulation of vineyard yeast isolate – strain RM11-1a, OD600, basal, 24 h, primary screen (AID 1177);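 also: cultures grown under basal conditions with no added stressor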; details: S. cerevisiae RM11-1a growth, OD600, 24 h; higher = more signal, called active from +8 up or from −8 down
[7] = growth of efflux-deficient E. coli DRC39 – strain DRC39, OD650, 24 h, E. coli filamentation inducers, primary screen (AID 1178);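 also: growth measured as culture turbidity by optical density at 650 nm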; details: E. coli DRC39 acrAB, higher = more signal, called active from +8 up or from −8 down
[8] = growth of efflux-deficient E. coli DRC39 – strain DRC39, OD650, 48 h, E. coli filamentation inducers, primary screen (AID 1179);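 also: screen aims at cell division blockers that make cells filament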; details: E. coli DRC39 delta-acrAB growth, higher = more signal, called active from +8 up or from −8 down
[9] = viability profiling in RPMI8226 myeloma cells – cell-based, resazurin fluorescence, basal, 24 h, PK04 Diversity Set, profiling panel (AID 1180); details: higher = more signal;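 also: RPMI8826 multiple myeloma cell line at 5000 cells per well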
[10] = target: E3 ubiquitin-protein ligase XIAP (Homo sapiens) (UniProt P98170); assay: small molecules binding XIAP protein – biophysical, small-molecule microarray, fluorescence 635 nm, primary screen (AID 1181); details: higher = more signal;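 also: score merges 667 nm emission and signal to noise over triplicate slides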
Chain of E3 ubiquitin-protein ligase XIAP (Homo sapiens) (P98170 whole entry, looked up, the tested form may be a part): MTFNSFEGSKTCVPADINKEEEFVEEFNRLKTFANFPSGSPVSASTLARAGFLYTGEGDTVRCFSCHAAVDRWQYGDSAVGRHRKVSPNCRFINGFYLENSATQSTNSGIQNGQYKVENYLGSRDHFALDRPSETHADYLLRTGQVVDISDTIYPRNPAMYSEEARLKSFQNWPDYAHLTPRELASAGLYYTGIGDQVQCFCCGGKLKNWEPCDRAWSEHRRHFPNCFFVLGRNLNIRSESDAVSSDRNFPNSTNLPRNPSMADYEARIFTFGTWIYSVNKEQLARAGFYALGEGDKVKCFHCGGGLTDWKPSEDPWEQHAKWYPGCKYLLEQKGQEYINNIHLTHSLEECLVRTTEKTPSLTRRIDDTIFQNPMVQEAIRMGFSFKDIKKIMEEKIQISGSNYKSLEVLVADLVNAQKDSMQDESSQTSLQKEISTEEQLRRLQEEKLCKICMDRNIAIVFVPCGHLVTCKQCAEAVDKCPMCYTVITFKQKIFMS

[11] = system: XIP peptide (Xip251-270) binding; assay: XIP fragment 251-270 binding compounds – biochemical, small-molecule microarray, fluorescence 635/667 nm, 0.1 µg/mL protein, primary screen (AID 1182); details: fluorescent protein binding, 635 nm, higher = more signal, called active from +8 up or from −8 down
[12] = system: XIP peptide (Xip251-270); assay: compounds binding XIP fragment 251-270 – biochemical, small-molecule microarray, fluorescence 635/667 nm, 0.5 µg/mL protein, primary screen (AID 1183); details: fluorescence 635 nm, higher = more signal
[13] = blood-stage malaria parasite viability loss – strain 3D7, DAPI fluorescence, 100 nL, primary screen (AID 1184);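 also: parasites grown inside human red blood cells in medium with human serum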; details: P. falciparum 3D7 growth, 3 d, higher = more signal
[14] = target: Homeobox protein Hox-A13 (Mus musculus) (UniProt Q62424); assay: disruptors of Hoxa13 oligonucleotide interaction – biochemical, fluorescence polarization, labeled oligonucleotide, primary screen (AID 1185); details: Hoxa13:DNA binding, 15 min, higher = more signal, called active from +8 up or from −8 down
Chain of Homeobox protein Hox-A13 (Mus musculus) (Q62424 whole entry, looked up): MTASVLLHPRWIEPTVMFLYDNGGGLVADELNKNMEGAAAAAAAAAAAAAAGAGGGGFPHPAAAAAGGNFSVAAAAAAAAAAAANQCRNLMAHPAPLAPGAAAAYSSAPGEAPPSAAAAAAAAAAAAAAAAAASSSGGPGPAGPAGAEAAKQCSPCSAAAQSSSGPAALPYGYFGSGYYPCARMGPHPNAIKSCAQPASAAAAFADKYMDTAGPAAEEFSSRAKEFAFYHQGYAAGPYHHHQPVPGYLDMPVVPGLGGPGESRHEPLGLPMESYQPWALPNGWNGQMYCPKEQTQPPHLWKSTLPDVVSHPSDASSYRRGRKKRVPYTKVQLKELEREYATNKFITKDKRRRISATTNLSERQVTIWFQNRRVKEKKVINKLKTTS

SMILES	z-score [1]	z-score [2]	z-score [3]	composite z-score [4]	z-score [5]	z-score [6]	z-score [7]	z-score [8]	z-score [9]	composite z-score [10]	composite z-score [11]	composite z-score [12]	z-score [13]	z-score [14]
C#CCCCON=C1C[C@@H](O)[C@@H](O)[C@@H]2[C@@H]3C(=O)N(CCC(=O)OCC)C(=O)[C@@H]3CC[C@H]12	-1.1	-4.65 (inactive)	-0.307 (inactive)	-0.937 (inactive)	-0.191 (inactive)	-1.71 (inactive)	0.0851 (inactive)	0.1 (inactive)	-0.192	-0.232	0.768 (inactive)	0.493	-0.206	1.24 (inactive)
O=C(C=Cc1ccc2c(c1)OCO2)c1ccc(F)cc1	-0.214	-10.1 (active)	-0.194 (inactive)	0.184 (inactive)	-0.245 (inactive)	-0.31 (inactive)	0.264 (inactive)	-0.423 (inactive)	-0.538	-0.176	-0.158 (inactive)	0.629	-0.533	0.526 (inactive)
CCN1C(=O)[C@@H]2[C@H]3C(=CC[C@@H]2C1=O)C1(OCCCO1)[C@H]1O[C@H]1[C@H]3O	-2.61	-9.39 (active)	-8.78 (active)	-18.3 (active)	2.64 (inactive)	1.15 (inactive)	-0.124 (inactive)	-0.985 (inactive)	-5.89	-0.141	0.645 (inactive)	0.689	-1.63	-10.9 (active)
CCOC(=O)[C@H](Cc1ccccc1)NC(=O)CCC1CC(OC(=O)NCc2cccc3ccccc23)CC2(CCCC(COC(=O)NCC(c3ccccc3)c3ccccc3)O2)O1 (stereo partly drawn)	0.812	-0.38 (inactive)	0.923 (inactive)	-0.305 (inactive)	-0.163 (inactive)	-0.714 (inactive)	-0.371 (inactive)	-0.661 (inactive)	1.27	0.0655	0.2 (inactive)	0.366	-1.83	-4.93 (inactive)
CCOC(=O)[C@H](CC(C)C)NC(=O)CCC1CC(OC(=O)NCc2ccc3c(c2)OCO3)CC2(CCCC(COC(=O)NCCCN3CCCC3=O)O2)O1 (stereo partly drawn)	0.217	-1.17 (inactive)	0.595 (inactive)	-1.42 (inactive)	0.38 (inactive)	0.564 (inactive)	0.877 (inactive)	0.0512 (inactive)	1.24	-0.145	-0.228 (inactive)	0.6	-1.61	-5.69 (inactive)
C[C@@H](ON=C1[C@H]2CCn3c(=O)n(-c4ccccc4)c(=O)n3[C@H]2[C@H](O)[C@@H]2O[C@H]12)c1cn([C@@H]2COC[C@H]2O)nn1	-0.311	0.337 (inactive)	-0.739 (inactive)	-0.642 (inactive)	0.523 (inactive)	-1.01 (inactive)	0.0645 (inactive)	-0.317 (inactive)	-0.715	-0.189	-0.24 (inactive)	0.324	0.0979	-2.77 (inactive)
CCOC(=O)C1=NO[C@]2(C=C(Br)C3(OCCCO3)[C@H]3O[C@H]32)C1	-0.706	-0.175 (inactive)	-0.734 (inactive)	-0.671 (inactive)	-0.646 (inactive)	-0.847 (inactive)	0.336 (inactive)	0.645 (inactive)	-0.549	0.201	-0.788 (inactive)	0.857	0.99	0.136 (inactive)
CC(C)=NOC[C@@H](C)[C@H](OCc1ccccc1)C(C)C	-0.593	0.201 (inactive)	-0.572 (inactive)	0.444 (inactive)	-0.115 (inactive)	0.536 (inactive)	-0.161 (inactive)	-0.339 (inactive)	0.887	0.0077	-0.0088 (inactive)	0.177	-0.89	1.47 (inactive)
CCN1C(=O)[C@H]2[C@H]3[C@H](O)[C@H](O)CC(=NNC(=O)OCc4ccc(OC)cc4)[C@@H]3CC[C@H]2C1=O	-0.295	0.303 (inactive)	-0.938 (inactive)	-0.367 (inactive)	-0.708 (inactive)	-1.33 (inactive)	-0.154 (inactive)	-0.0457 (inactive)	-0.381	-0.0416	0.0729 (inactive)	-0.225	-0.18	-1.25 (inactive)
CCOC(=O)[C@H](Cc1ccccc1)NC(=O)CCC1CC(OC(=O)NCCc2ccc(F)cc2)CC2(CCCC(COC(=O)NCCc3ccc(Cl)cc3)O2)O1 (stereo partly drawn)	0.072	-0.0784 (inactive)	0.231 (inactive)	-0.161 (inactive)	-0.0569 (inactive)	0.809 (inactive)	0.869 (inactive)	0.721 (inactive)	0.28	-0.0177	-0.345 (inactive)	0.348	-1.84	-3.08 (inactive)
CCCNC(=O)OC[C@H]1O[C@H](CCON=C(C)CCN2CCCc3nc(C)c(C)cc32)C=C[C@@H]1Oc1ccc(OC)cc1	0.691	0.766 (inactive)	-0.291 (inactive)	0.0151 (inactive)	0.9 (inactive)	-0.295 (inactive)	0.908 (inactive)	0.557 (inactive)	1.46	0.284	-0.0364 (inactive)	0.527	-2.33	-5.56 (inactive)
Cc1ccc(S(=O)(=O)n2c3ccccc3c3nnc(C(=O)c4ccccc4)nc32)cc1	-0.148	-0.586 (inactive)	-0.508 (inactive)	-1.1 (inactive)	0.523 (inactive)	0.151 (inactive)	1.04 (inactive)	0.0979 (inactive)	-0.222	-0.256	0.912 (inactive)	0.249	0.892	-3.73 (inactive)
CC(CCC(=O)OC[C@H]1O[C@H](C#Cc2ccccc2)C=C[C@@H]1Oc1ccc(C)cc1)=NO[C@H](C)c1cn([C@H](CO)Cc2ccccc2)nn1	0.151	0.815 (inactive)	-0.0044 (inactive)	1.1 (inactive)	0.463 (inactive)	1.78 (inactive)	0.348 (inactive)	-0.0348 (inactive)	0.274	0.0191	0.157 (inactive)	0.662	-0.563	-2.88 (inactive)
CC(C)=CCCC(C)=CCON=C1C[C@@H](O)[C@@H](O)[C@@H]2[C@@H]3C(=O)N(C(C)(C)C)C(=O)[C@@H]3CC[C@H]12	-0.369	-0.352 (inactive)	-0.274 (inactive)	-0.108 (inactive)	0.152 (inactive)	-0.264 (inactive)	0.27 (inactive)	0.612 (inactive)	-0.245	-0.172	-0.007 (inactive)	0.427	1.46	0.263 (inactive)
CCOC(=O)[C@H](CC(C)C)NC(=O)CCC1CC(OC(=O)NCCc2ccc(F)cc2)CC2(CCCC(COC(=O)NCCC(C)C)O2)O1 (stereo partly drawn)	-0.566	1.2 (inactive)	0.214 (inactive)	0.322 (inactive)	0.532 (inactive)	0.821 (inactive)	0.334 (inactive)	-0.139 (inactive)	0.398	0.0938	-0.0575 (inactive)	-0.228	-0.329	-2.83 (inactive)
CCOC(=O)NN=C1C[C@@H](O)[C@@H](O)[C@@H]2[C@@H]3C(=O)N(c4ccc(F)cc4F)C(=O)[C@@H]3CC[C@@H]12	1.06	0.559 (inactive)	0.514 (inactive)	-0.0225 (inactive)	0.118 (inactive)	0.916 (inactive)	0.239 (inactive)	-0.559 (inactive)	0.562	-0.0663	0.015 (inactive)	-0.0246	-0.404	-1.23 (inactive)
C[C@@H]1C=CCC(=O)OC[C@H]2O[C@@H](C=C[C@@H]2O)[C@H](C)C=CCC(=O)OC1	-0.444	-1.03 (inactive)	0.324 (inactive)	-0.793 (inactive)	0.565 (inactive)	-2.26 (inactive)	0.577 (inactive)	0.205 (inactive)	-0.667	-0.0826	1 (inactive)	0.538	0.387	-0.659 (inactive)
